Source: PubChem BioAssay (NCATS)
Results filed as inconclusive are left out. Active and inactive are the calls of the source.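 How the source made its calls, unless noted: active means compounds whose dose series gives a full or clear partial fitted curve of increased nuclear translocation; inconclusive means weak partial curve or effect only at the top dose; inactive means no dose-dependent translocation response.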

system: not listed separately; experiment: Stat Signaling Pathway (AID 446; active means well fitted curve in either direction with a large enough effect, not every such curve was filed as active;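 further: ME-180 cervical cancer cells given 40 pM IL-6 alongside compound; SIE-controlled beta-lactamase reporter measured as 460/530 nm FRET emission ratio; on the % scale 0 is the no-effect control and ±100 the full control effect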); details: ME-180 (cervical carcinoma) SIE beta-lactamase reporter, IL-6 stimulated, 5 h; at 17.2 µM (top of the series) unless noted
How it was run: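 Overnight-plated ME-180 cells bearing a STAT Inducible Element beta-lactamase reporter; 5 h co-exposure to compound and 40 pM IL-6; values normalized to 300 pM IL-6 and 125 nM JAK inhibitor controls.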

activity, negative = inhibition, inactive:
COC(=O)[C@@H](N)Cc1ccc(O)cc1 -6.81%
CCN(CC)CCN1C(=O)C(=O)/C(=C(/O)c2ccc(F)cc2)C1c1cccnc1 (stereo not drawn) -0.766%
N/C(=N\c1nc2ccccc2o1)NC(=O)c1ccccc1NC(=O)c1ccccc1 -27.8%
COC(=O)c1c(-n2cnnn2)sc(C)c1C 6.13%
CC1(C)Cc2c(C#N)c(NCCN3CCOCC3)nc(-c3ccco3)c2CO1 -0.141%
CN(C)c1ccc(O)c2c1CC1CC3[C@@H](N(C)C)C(=O)C(C(N)=O)=C(O)[C@]3(O)C(=O)C1=C2O (stereo partly drawn) -13.5%
O=c1c(C=NCCCn2ccnc2)c(-c2ccccc2)[nH]n1-c1nc2ccccc2s1 -15.5%
CN1C(=O)NC(c2ccccc2)C2=C1CN(Cc1ccccc1)C2=O (stereo not drawn) -9.01%
CCN(CC)C(=O)CN(C#N)c1nc(NC(C)C)nc(NC(C)C)n1 8.05%
CCCCC(=O)NC(Nc1ccc(C)cn1)(C(=O)OCC)C(F)(F)F (stereo not drawn) -20.4%
CSc1nc2sc3c(c2c2nncn12)CCC3 -3.42%
CN(C)c1ccc(C2C3C(=O)N(c4ccc(C(=O)O)cc4)C(=O)C3ON2c2ccccc2)cc1 (stereo not drawn) 5.33%
C/C(=N\O)C(=O)NCCCn1ccnc1 16.8%
CC(C)c1[nH]c(=O)c(C#N)c2c1CSC(C)(C)C2 4.25%
Cn1c(=O)c2c(nc(Oc3ccc4c(c3)OCO4)n2Cc2ccc(F)cc2)n(C)c1=O 6.83%
Cn1c2c(c(=O)n(C)c1=O)C(NC(=O)c1cccs1)(C(F)(F)F)C(=O)N2 (stereo not drawn) 5.6%
Cc1cc(OCC(=O)Nc2ccc3oc(-c4ccncc4)nc3c2)ccc1Cl 3.21%
Cc1ccc(C)c(OCc2nnc(NC(=O)c3ccco3)s2)c1 -9.58%
CN1C(=O)NC(NC(=O)c2ccco2)(C(F)(F)F)C1=O (stereo not drawn) 9.87%
Cc1c(-c2cccs2)[n+](=O)c2c(n1[O-])CCCC2 6.22%
CCOc1nc(SCCOc2ccccc2)nc(N(C)C)n1 8.95%
CC(=O)Nc1ccc(OC(=O)CC2SC(=O)NC2=O)cc1 (stereo not drawn) 5.85%
O=C(OCCCN1CCCC1)C1(c2ccccc2)CCCC1 13.7%
CCc1nc2n[nH]c(N)c2c2c1CSC(C)(C)C2 -13.2%
CCN(CC)c1nc(C)c2c(c1C#N)CC(C)(C)OC2 7.18%
Cc1cc2ccccc2cc(C)c1=O -25.4%
CCO/C(C)=N/n1c2nc3ccccc3nc2c2c(=O)n(CC(C)C)c(C)nc21 -8.62%
Cc1cccc(-c2nc(C#N)c(NC3CCCCC3)o2)c1 -7.27%
COc1cccc(OC)c1-c1nn2c(-c3ccco3)nnc2s1 -4.43%
Cn1c(OCc2cccnc2)nc2c1c(=O)n(Cc1ccc(Cl)cc1)c(=O)n2C -15.9%
Cc1nnc2n(Cc3ccccc3)c(=O)c3c4c(sc3n12)CN(Cc1ccccc1)CC4 5.01%
CN=C1c2cc3c(Br)c(OC)ccc3n2CCN1C 6.11%
Cc1cc(C)nc(NC(=O)c2ccc(OC(C)C)cc2)n1 -7.33%
COc1cccc(C2C(C(=O)c3cc4ccccc4o3)=C(O)C(=O)N2CCN(C)C)c1OC (stereo not drawn) -6.68%
COc1ccc2c(c1OC)C(=O)N1c3ccccc3SC21 (stereo not drawn) -2.16%
CCNc1nc(Oc2ccccc2)nc(OC(C)C(=O)OCC)n1 (stereo not drawn) 1.47%
O=C1CC(NCc2ccc3c(c2)OCO3)C(=O)N1Cc1ccc2c(c1)OCO2 (stereo not drawn) -1.08%
CCCCC1CC1C(=O)Nc1ccc(OC)c(OC)c1 (stereo not drawn) 6.67%
O=C(O)c1cc2n(n1)C(C(F)(F)F)CC(c1ccccc1)N2 (stereo not drawn) -1.46%

biological target: Glucocorticoid receptor (Homo sapiens) (UniProt P04150); experiment: GR-GFP Redistribution (AID 450); details: U2OS GR-GFP nuclear translocation, laser cytometry, 2 h; series mostly up to 20.6 µM; further: potency means the concentration at half of the fitted maximal effect
Sequence (P04150 whole entry, looked up): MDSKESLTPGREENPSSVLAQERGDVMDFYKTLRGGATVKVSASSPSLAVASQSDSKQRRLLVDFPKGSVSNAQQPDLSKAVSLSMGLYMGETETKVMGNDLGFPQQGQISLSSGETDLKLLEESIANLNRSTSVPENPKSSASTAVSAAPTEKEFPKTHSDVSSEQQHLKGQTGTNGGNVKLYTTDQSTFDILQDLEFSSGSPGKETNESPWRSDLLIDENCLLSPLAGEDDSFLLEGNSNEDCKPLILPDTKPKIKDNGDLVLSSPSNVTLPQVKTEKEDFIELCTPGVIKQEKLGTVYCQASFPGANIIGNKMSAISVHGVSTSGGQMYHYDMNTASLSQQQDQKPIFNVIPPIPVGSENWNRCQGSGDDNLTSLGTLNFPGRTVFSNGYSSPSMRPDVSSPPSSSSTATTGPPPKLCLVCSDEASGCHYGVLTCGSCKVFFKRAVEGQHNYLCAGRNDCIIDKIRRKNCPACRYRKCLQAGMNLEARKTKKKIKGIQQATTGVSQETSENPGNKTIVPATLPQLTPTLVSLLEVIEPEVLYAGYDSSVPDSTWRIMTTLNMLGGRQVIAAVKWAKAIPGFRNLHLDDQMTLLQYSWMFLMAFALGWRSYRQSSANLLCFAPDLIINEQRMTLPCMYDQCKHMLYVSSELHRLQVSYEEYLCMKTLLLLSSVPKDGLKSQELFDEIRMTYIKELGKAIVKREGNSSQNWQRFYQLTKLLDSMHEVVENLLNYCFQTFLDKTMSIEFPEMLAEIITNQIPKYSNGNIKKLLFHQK

Potency, inactive:
COC(=O)[C@@H](N)Cc1ccc(O)cc1 > 20.6 µM
CCN(CC)CCN1C(=O)C(=O)/C(=C(/O)c2ccc(F)cc2)C1c1cccnc1 (stereo not drawn) > 20.6 µM
N/C(=N\c1nc2ccccc2o1)NC(=O)c1ccccc1NC(=O)c1ccccc1 > 20.6 µM
COC(=O)c1c(-n2cnnn2)sc(C)c1C > 20.6 µM
CC1(C)Cc2c(C#N)c(NCCN3CCOCC3)nc(-c3ccco3)c2CO1 > 20.6 µM
CN(C)c1ccc(O)c2c1CC1CC3[C@@H](N(C)C)C(=O)C(C(N)=O)=C(O)[C@]3(O)C(=O)C1=C2O (stereo partly drawn) > 20.6 µM
O=c1c(C=NCCCn2ccnc2)c(-c2ccccc2)[nH]n1-c1nc2ccccc2s1 > 20.6 µM
CN1C(=O)NC(c2ccccc2)C2=C1CN(Cc1ccccc1)C2=O (stereo not drawn) > 20.6 µM
CCN(CC)C(=O)CN(C#N)c1nc(NC(C)C)nc(NC(C)C)n1 > 20.6 µM
CCCCC(=O)NC(Nc1ccc(C)cn1)(C(=O)OCC)C(F)(F)F (stereo not drawn) > 20.6 µM
CSc1nc2sc3c(c2c2nncn12)CCC3 > 20.6 µM
CN(C)c1ccc(C2C3C(=O)N(c4ccc(C(=O)O)cc4)C(=O)C3ON2c2ccccc2)cc1 (stereo not drawn) > 20.6 µM
C/C(=N\O)C(=O)NCCCn1ccnc1 > 20.6 µM
CC(C)c1[nH]c(=O)c(C#N)c2c1CSC(C)(C)C2 > 20.6 µM
Cn1c(=O)c2c(nc(Oc3ccc4c(c3)OCO4)n2Cc2ccc(F)cc2)n(C)c1=O > 20.6 µM
Cn1c2c(c(=O)n(C)c1=O)C(NC(=O)c1cccs1)(C(F)(F)F)C(=O)N2 (stereo not drawn) > 20.6 µM
Cc1cc(OCC(=O)Nc2ccc3oc(-c4ccncc4)nc3c2)ccc1Cl > 20.6 µM
Cc1ccc(C)c(OCc2nnc(NC(=O)c3ccco3)s2)c1 > 20.6 µM
CN1C(=O)NC(NC(=O)c2ccco2)(C(F)(F)F)C1=O (stereo not drawn) > 20.6 µM
Cc1c(-c2cccs2)[n+](=O)c2c(n1[O-])CCCC2 > 20.6 µM
CCOc1nc(SCCOc2ccccc2)nc(N(C)C)n1 > 20.6 µM
CC(=O)Nc1ccc(OC(=O)CC2SC(=O)NC2=O)cc1 (stereo not drawn) > 20.6 µM
O=C(OCCCN1CCCC1)C1(c2ccccc2)CCCC1 > 20.6 µM
CCc1nc2n[nH]c(N)c2c2c1CSC(C)(C)C2 > 20.6 µM
CCN(CC)c1nc(C)c2c(c1C#N)CC(C)(C)OC2 > 20.6 µM
Cc1cc2ccccc2cc(C)c1=O > 20.6 µM
CCO/C(C)=N/n1c2nc3ccccc3nc2c2c(=O)n(CC(C)C)c(C)nc21 > 20.6 µM
Cc1cccc(-c2nc(C#N)c(NC3CCCCC3)o2)c1 > 20.6 µM
COc1cccc(OC)c1-c1nn2c(-c3ccco3)nnc2s1 > 20.6 µM
Cn1c(OCc2cccnc2)nc2c1c(=O)n(Cc1ccc(Cl)cc1)c(=O)n2C > 20.6 µM
Cc1nnc2n(Cc3ccccc3)c(=O)c3c4c(sc3n12)CN(Cc1ccccc1)CC4 > 20.6 µM
CN=C1c2cc3c(Br)c(OC)ccc3n2CCN1C > 20.6 µM
Cc1cc(C)nc(NC(=O)c2ccc(OC(C)C)cc2)n1 > 20.6 µM
COc1cccc(C2C(C(=O)c3cc4ccccc4o3)=C(O)C(=O)N2CCN(C)C)c1OC (stereo not drawn) > 20.6 µM
COc1ccc2c(c1OC)C(=O)N1c3ccccc3SC21 (stereo not drawn) > 20.6 µM
CCNc1nc(Oc2ccccc2)nc(OC(C)C(=O)OCC)n1 (stereo not drawn) > 20.6 µM
O=C1CC(NCc2ccc3c(c2)OCO3)C(=O)N1Cc1ccc2c(c1)OCO2 (stereo not drawn) > 20.6 µM
CCCCC1CC1C(=O)Nc1ccc(OC)c(OC)c1 (stereo not drawn) > 20.6 µM
O=C(O)c1cc2n(n1)C(C(F)(F)F)CC(c1ccccc1)N2 (stereo not drawn) > 20.6 µM
